Screening results from PubChem.
Shown are actives, neighbours in structure and some others; about 3.5% of the full set was active somewhere.
FBW7 activator = human FBW7 E3 ligase activation, primary screen; Q969H0; AlphaScreen FBW7–phospho-cyclin E peptide binding, activator screen; normalized activity (activation), % at 26.1 µM; 650,000 compounds, 0.13% hits; in the data active = normalized activity above about 1.9%;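 also: purified mutant Fbw7 with reduced substrate affinity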
GPR151 ag = human GPR151 activation; Q8TDV0; 650,000 compounds, 1% hits; activation, % at 11.2 µM; PathHunter beta-arrestin GPR151 cells, luminescence; AID 1508602; in the data active = activation above about 4.9%;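 also: 0% = median of compound wells and 100% = cells with positive control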
Target sequence (Q8TDV0 whole entry, looked up): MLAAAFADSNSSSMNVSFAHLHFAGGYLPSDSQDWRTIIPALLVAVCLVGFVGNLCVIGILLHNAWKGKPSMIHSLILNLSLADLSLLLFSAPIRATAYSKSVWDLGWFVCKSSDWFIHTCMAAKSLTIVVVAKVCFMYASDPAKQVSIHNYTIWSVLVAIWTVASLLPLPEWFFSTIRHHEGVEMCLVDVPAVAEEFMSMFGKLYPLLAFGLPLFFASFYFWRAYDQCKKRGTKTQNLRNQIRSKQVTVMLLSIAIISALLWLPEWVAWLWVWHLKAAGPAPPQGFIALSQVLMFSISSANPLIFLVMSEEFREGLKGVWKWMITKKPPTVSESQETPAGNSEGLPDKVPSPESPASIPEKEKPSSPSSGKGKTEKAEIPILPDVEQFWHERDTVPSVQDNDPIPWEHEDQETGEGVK
TEAD-YAP inh = TEAD-YAP interaction inhibition; HEK-TIYL cells, TEAD-Gal4/YAP UAS-luciferase luminescence; inhibition, % at 9.12 µM; AID 1259422; 640,000 compounds, 1.4% hits; in the data active = inhibition above about 32%;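 also: 0% = median of test compound wells and 100% = reference inhibitor wells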
MITF inh = inhibitors of human MITF | O75030 | AlphaScreen MITF homodimerization, bead proximity signal | inhibition, % at 2.6 µM | 650,000 compounds, 0.91% hits | AID 1259374; in the data active = inhibition above about 50%;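 also: 0% = vehicle wells with protein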
MITF inh conf = human MITF inhibition, confirmation; shares compounds with MITF inh; 4,700 compounds, 16% hits; inhibition, % at 2.6 µM; AID 1259372; AlphaScreen MITF homodimerization, biotin/His-MITF beads;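 active = inhibition above a cutoff derived from the DMSO control wells, cut at about 28% in these data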;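 also: 0% = MITF dimer wells with DMSO only; inhibitors lower the bead chemiluminescence by keeping MITF from dimerizing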
AS interf DR = AlphaScreen optical interference, dose response counter-screen. shares compounds with MITF inh. AlphaScreen optical interference counterscreen, cell-free. IC50, µM. 480 compounds, 6% hits; call rule not given here
AlphaScreen intf2 = counter-screen: compounds optically interfering with AlphaScreen; shares compounds with MITF inh; 4,700 compounds, 7.6% hits; inhibition, % at 2.6 µM; LysRS AlphaScreen counterscreen, signal interference, triplicate;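 active = inhibition above a cutoff derived from the DMSO control wells, cut at about 30% in these data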
Starred values were filed as active, the others as inactive; . = not tested or not shown.

SMILES | FBW7 activator | GPR151 ag | TEAD-YAP inh | MITF inh | MITF inh conf | AlphaScreen intf2 | others
COc1cc2c(cc1OC)C(c1cc3cc4c(cc3[nH]c1=O)OCO4)N(C(=O)C1CC1)CC2 (stereo not drawn) | 0 | 0 | 6 | 67* | 4 | 11
CCOC(=O)c1ccc(-n2c(=S)sc3c2nc(SCC(=O)NCc2ccccc2)n2c4ccccc4nc32)cc1 | 0 | 0 | 7 | 60* | -4 | -8
NNc1nc(NN)nc(Nc2ccccc2)n1 | -2 | -2 | 3 | 65* | 97* | 100*
COc1cccc(C(=O)COC(=O)c2cncc(Br)c2)c1 | 0 | 1 | 5 | -7 | . | .
CN(C)CCOc1cc(-c2ccnc(N)n2)ccc1NC(=O)C1COc2ccccc2O1 (stereo not drawn) | 0 | 4 | -2 | 2 | . | .
Cc1ccc2c(c1)C(C)CC(C)(C)N2C(=O)CNCCN1CCOCC1 (stereo not drawn) | 0 | 0 | -8 | 87* | 10 | 23
O=C(CN1C(=O)c2ccccc2C1=O)c1ccc(O)cc1O | -1 | 3 | -1 | -3 | . | .
COC(=O)C(Cc1ccccc1)NC(=O)C(Cc1ccccc1)NC(=O)OCc1ccccc1 (stereo not drawn) | 0 | 1 | 1 | -6 | . | .
CCCCCCCCCCCCCCCC(=O)OC[C@H](O)[C@H]1OC(=O)C(=O)C1O (stereo partly drawn) | 0 | -2 | 24 | 81* | 42* | -13 | AS interf DR=>6.5
Cc1ccc2c(c1)CC(C)N2S(=O)(=O)c1nnc(NC(=O)c2cccs2)s1 (stereo not drawn) | 0 | -1 | 2 | 11 | . | .
CCC(=O)N/N=C(\C)CC(=O)Nc1ccc2c(c1)OCCO2 | 0 | 0 | -12 | -7 | . | .
CCN1CCN(CCOCCOc2ccc(F)cc2)CC1 | 0 | 0 | 8 | 70* | 32* | 10 | AS interf DR=>6.5
CCOC(=O)c1c(C)[nH]c(C)c1C(=O)COC(=O)c1ccc(O)cc1 | 0 | -1 | -1 | 8 | . | .
CC(=O)c1cccc(NS(=O)(=O)c2c(Cl)cccc2Cl)c1 | 0 | 0 | -4 | -8 | . | .
O=C(Nc1ccc2c(c1)OCO2)c1ccccc1[N+](=O)[O-] | 0 | -1 | -33 | 12 | . | .
COc1ccc(CN2CCC(N3CC(C)OC(C)C3)CC2)cc1OC (stereo not drawn) | 0 | 0 | 1 | 63* | -7 | 1
C=CCNC(=O)/C(C#N)=C/c1cccc(F)c1 | 0 | -1 | 4 | -5 | . | .
O=C(Nc1cccc(Oc2ccc(C(=O)O)c(C(=O)O)c2)c1)c1ccc([N+](=O)[O-])cc1 | -1 | 0 | 6 | 14 | . | .
CC1CN(C2CCN(S(=O)(=O)c3ccc(F)cc3)CC2)CC(C)O1 (stereo not drawn) | 1 | 0 | 1 | 57* | 0 | 0
CCCn1cc(NC(=O)C2CC(c3ccccc3[N+](=O)[O-])=NO2)cn1 (stereo not drawn) | 0 | 0 | -22 | -13 | . | .
O=C1CCCN1CCCNc1nc(Nc2cnccn2)nc2c1ncn2CCN1CCCC1=O | 0 | 0 | 6 | 3 | . | .
FC(F)(F)c1ccc(-c2noc(-c3cc(-c4ccc(Cl)cc4)nc4ccccc34)n2)cc1 | 1 | 1 | -10 | 56* | -11 | -12
C[C@H]1C(=O)N2CCN(C(=O)NC3CCCCC3)C[C@@H]2C(=O)N1C | 0 | -1 | 8 | 78* | 74* | -9 | AS interf DR=>6.5
CCN(CC(=O)Nc1cc(F)ccc1F)CC(=O)NC(C)C | 0 | -1 | -5 | 63* | 8 | -2
O=C(Nc1c2c(nn1-c1ccccc1)CS(=O)C2)c1ccc(Cl)c([N+](=O)[O-])c1 (stereo not drawn) | 0 | 1 | 3 | -13 | . | .
SMILES | FBW7 activator | GPR151 ag | TEAD-YAP inh | MITF inh | MITF inh conf | AlphaScreen intf2 | others
Cc1ccccc1CN1C(=O)CSc2ccc(C(=O)N3CCOCC3)cc21 | 0 | 1 | -6 | 0 | . | .
CCC(C)(C)NC(=O)C(OC(=O)c1ccco1)c1ccc(OC)cc1 (stereo not drawn) | 0 | 1 | -5 | 12 | . | .
C=CCOC(=O)COc1ccc2c(CC)cc(=O)oc2c1 | 0 | -1 | -1 | 76* | 8 | 7
Cn1c(-c2ccc(F)cc2)cnc1NCc1cccc(F)c1 | 1 | -1 | -9 | 53* | -4 | -5
COc1ccc(C2C(C#N)=C(N)N(c3ccc(OC)cc3)C3=C2C(=O)CCC3)cc1 (stereo not drawn) | 0 | -1 | 1 | 11 | . | .
CCS(=O)(=O)N1CCN(Cc2ccc(OCc3ccccc3)c(OC)c2)CC1 | 0 | 1 | 0 | 51* | 14 | 10
O=[N+]([O-])c1ccc(CN2CCN(C3CCCC3)CC2)cc1 | 0 | -1 | -3 | 61* | 1 | -4
Brc1cccc(OCCCCn2cncn2)c1 | 0 | -1 | -3 | 62* | 9 | 13
CC1CCCC(N2CCN(Cc3ccc([N+](=O)[O-])cc3)CC2)C1 (stereo not drawn) | 0 | -1 | -14 | 94* | -6 | -2
CN1C(=O)[C@H]2CN(C(=O)NCc3ccccc3)CCN2C(=O)[C@@H]1Cc1ccccc1 | 1 | 0 | 3 | 80* | 68* | -3 | AS interf DR=>6.5
CCOc1ccc(CN2CCN(S(C)(=O)=O)CC2)cc1 | 0 | 0 | 5 | 66* | -5 | -2
C=CCNCCOc1ccc(Br)cc1Cl | 0 | 0 | 1 | 56* | 7 | 3
CCN1CCN(CCCOc2ccccc2[N+](=O)[O-])CC1 | 0 | 0 | 2 | 74* | 9 | 12
Nc1c(C(=O)Nc2ccc(Cl)cc2)nnc2cc(-c3ccc(Cl)cc3)nn12 | 0 | 0 | 5 | 82* | 7 | 5
Cc1ccnc2nc(C(=O)Nc3nc(-c4cccs4)cs3)nn12 | 0 | -1 | -17 | 14 | . | .
O=S(=O)(c1ccc(F)cc1)N1CCN(Cc2ccncc2)CC1 | 0 | -1 | 0 | 73* | 13 | 19
O=C(CCCCCn1c(=S)[nH]c2cc3c(cc2c1=O)OCO3)NCc1ccccc1 | 0 | 1 | -1 | 4 | . | .
CCn1c2ccccc2c2cc(CN3CCN(C(=O)c4ccc(F)cc4)CC3)ccc21 | 0 | 4 | -14 | 55* | 5 | 7
CSc1ccc(CN2CCN(C(=O)c3ccc(F)cc3)CC2)cc1 | 1 | -1 | 44* | 55* | 7 | 12
COc1cc2sc(=NC(=O)c3ccc(N(C)C)cc3)n(C)c2cc1OC | 0 | -1 | -4 | 2 | . | .
S=C(Nc1ccc(Cl)cc1)Nc1ccccn1 | 0 | 0 | -27 | 1 | . | .
O=C(CCc1nc2ccccc2s1)OCC(=O)c1cc(F)ccc1F | 0 | -1 | -3 | 9 | . | .
Clc1nc(NCCOc2ccccc2)c2[nH]cnc2n1 | 0 | -1 | -2 | 5 | . | .
COc1ccc(-n2nc(C(=O)NCC(=O)N3CCN(Cc4ccc5c(c4)OCO5)CC3)c3ccccc3c2=O)cc1 | 0 | 1 | 12 | -3 | . | .
COc1ccc(OC)c(CN2CCN(C(=O)CCC3CCCC3)CC2)c1 | 0 | 2 | -10 | 52* | -4 | -6
COc1ccc(CCNC(=O)c2csc(-c3cccs3)n2)cc1 | 1 | 0 | -3 | 18 | . | .
O=C(CNC(=O)C12CC3CC(CC(C3)C1)C2)NNc1c(F)c(F)cc(F)c1F | 0 | 0 | 5 | 9 | . | .
COc1cc(NC(=O)c2cncc(-c3ccc(C(N)=O)cc3)c2)cc(OC)c1OC | 0 | -1 | 5 | 10 | . | .
